# Measurements reported in PubChem BioAssay AID1851 (National Center for Advancing Translational Sciences (NCATS), 2009).
# Hit rate of the full screen: of about 16,000 compounds, about 4,000 (25%) were called active. Roughly 26% stayed inconclusive and do not appear here. Only a sample is shown. Unmarked numbers belong to inactive results. Calls follow the shape of the dose curve; as a rule, active = well fitted curve in the direction sought with a large enough effect; inconclusive = small, poorly fitted or top-dose-only effect, or effect the other way; inactive = no such curve, though single readings can be large or run the other way.
# Target: Cytochrome P450 2C9 (Homo sapiens) (UniProt P11712)
# Sequence (P11712 whole entry, looked up): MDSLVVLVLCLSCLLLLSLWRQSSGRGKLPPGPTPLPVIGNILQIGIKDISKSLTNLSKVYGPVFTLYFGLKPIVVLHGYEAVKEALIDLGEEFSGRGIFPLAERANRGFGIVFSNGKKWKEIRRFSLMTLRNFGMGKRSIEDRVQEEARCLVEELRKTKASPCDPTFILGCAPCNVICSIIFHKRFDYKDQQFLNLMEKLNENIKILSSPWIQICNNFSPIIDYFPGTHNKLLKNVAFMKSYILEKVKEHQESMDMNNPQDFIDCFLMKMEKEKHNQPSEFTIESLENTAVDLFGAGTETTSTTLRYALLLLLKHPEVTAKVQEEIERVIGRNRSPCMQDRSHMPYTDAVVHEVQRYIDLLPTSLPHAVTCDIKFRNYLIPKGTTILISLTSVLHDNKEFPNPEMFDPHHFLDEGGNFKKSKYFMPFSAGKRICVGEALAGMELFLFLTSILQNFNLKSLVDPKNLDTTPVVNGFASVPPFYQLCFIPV
# Experiment: Cytochrome panel assay with activity outcomes
# Details: recombinant CYP, pro-luciferin dealkylation, luminescence, p450-cyp2c9; series mostly up to 57.1 µM; activity, negative = inhibition: at the top concentration
# % is scaled to controls: 0 for no effect and ±100 for the full control effect.
SMILES,"activity, negative = inhibition",AC50
Cc1cc(C)n(-c2cc(N3CCN(C(=O)c4ccc(C(C)(C)C)cc4)CC3)ccc2[N+](=O)[O-])n1,–,3.98 µM (active)
O=C(O)CCCSc1nc2ccccc2s1,-7.61% [at 11.4 µM],–
COc1ccc(CO/N=C/c2c(C)[nH]c(=O)[nH]c2=O)cc1,-23.5%,–
CCC(CC)C(=O)c1c[nH]c(C(=O)NCCCN2CCOCC2)c1,-7.46%,–
Cn1cccc1C(=O)N1CCC2(CC1)CN(C(=O)Nc1ccccc1)C2,8.52%,–
COc1cc(OC)cc(C(=O)NC(=S)NCCc2ccccc2)c1,–,2.82 µM (active)
Clc1ccc(-c2nnc(-c3cccc4ccccc34)o2)cc1Cl,24% [at 11.4 µM],–
COc1cc(OC)c(C2C(C(=O)O)c3ccccc3C(=O)N2C)cc1OC (configuration not stated),-22.7%,–
CN1CCN(c2ncc3nc(CCc4ccccc4)c(=O)n(Cc4cccs4)c3n2)CC1,–,25.1 µM (active)
Cc1nc2cnc(N(C)C)nc2n(CCc2ccccc2)c1=O,–,12.6 µM (active)
Cc1noc(C)c1-c1cncnc1N1CCN(C)CC1,15.2% [at 2.29 µM],–
C=C(C)C1CC=C(C)/C(=N/NC(=O)c2ccc(NC(=O)c3cccc(C)c3)cc2)C1 (configuration not stated),–,1.58 µM (active)
CN1CCN(c2ncnc3ccc(-c4cccc(NS(C)(=O)=O)c4)cc23)CC1,22.3% [at 2.29 µM],–
Cc1ccc(Oc2ccccc2/C=C2\SC(=O)N(C)C2=O)cc1,–,10 µM (active)
COc1cc(C)cc(OC)c1/C=C\C(=O)O,-15.8% [at 11.4 µM],–
Cc1ccccc1OCC(=O)OC1CCN(C)CC1,-10.2%,–
CN1CCc2cc3c(cc2[C@@H]1[C@@H]1C(=O)Oc2c1ccc1c2OCO1)OCO3,–,12.6 µM (active)
COc1ccc2nc(NCN3C(=O)c4ccccc4C3=O)sc2c1,-14.8% [at 11.4 µM],–
CCN1CCCC1Cn1cnc2c([nH]c3ccc(C)cc32)c1=O (configuration not stated),-19.8%,–
O=S(=O)(O)c1ccc2c(N=Nc3cccc4ccccc34)c(O)c(S(=O)(=O)O)cc2c1,-3.82% [at 11.4 µM],–
CCNc1ncc2nc(-c3cc(F)cc(F)c3)c(=O)n(-c3ccccc3)c2n1,-0.131%,–

SMILES,"activity, negative = inhibition",AC50
CC(=O)[C@@H](C)CCO[C@@]1(C)OCC[C@@H]1C,-15.7% [at 11.4 µM],–
O=C1/C(=N\O)Cc2ccccc21,-18.6%,–
C[N+]1(CCC(=O)c2ccco2)CC2CCC(CC2)C1 (configuration not stated),6.14% [at 11.4 µM],–
O=C(COC(=O)c1ccccc1Nc1cccc(C(F)(F)F)c1)NCc1ccco1,–,3.16 µM (active)
C=CC[C@@H]1C=C[C@@H](O/N=C\[C@@H](OC)[C@H](C)/C=C\CC(=O)OC)[C@@H](CO)O1,21.3% [at 11.4 µM],–
CCOc1ccc(NC(=O)N(C2CCCCC2)C(C)c2ccncc2)cc1 (configuration not stated),–,3.55 µM (active)
COc1ccc(OC)c(CNC(=O)CCNC(=O)Cn2ccc3ccccc3c2=O)c1,-1.88%,–
COc1ccccc1-c1ccc2ncnc(NCc3cnc(C)cn3)c2c1,-18.5% [at 2.29 µM],–
COCC(=O)N1CCC2(CC1)CN(C(c1ccccc1)c1ccccc1)C2,6.75%,–
FC(F)(F)c1ccccc1-c1cc(NCCN2CCOCC2)ncn1,26.8% [at 2.29 µM],–
COCCNc1cc(-c2ccccc2C(F)(F)F)ncn1,6.38% [at 2.29 µM],–
Clc1ccccc1-c1ccc2ncnc(NC3CCNCC3)c2c1,20.4% [at 2.29 µM],–
CCCN1C(=O)C(Cc2nc3ccccc3c(=O)n2C)c2ccccc21 (configuration not stated),–,12.6 µM (active)
O=c1cc(CO)oc(CN2CCCC2)c1O,-17%,–
Cc1nc2c(C(=O)N3CCOCC3)cnn2c(C)c1Cc1ccc(Cl)cc1,–,7.94 µM (active)
Cc1cc(=O)oc(C)c1C(=O)NCc1ccccc1,-11.3%,–
COc1ccccc1CNc1ncnc2ccc(-c3ccccc3OC)cc12,–,0.794 µM (active)
CCCCc1ccc2nc(NC(=O)OC)[nH]c2c1,1.99% [at 25.6 µM],–
Cc1cnc(CNc2nc(-c3ccc(N(C)C)cc3)nc3ccccc23)cn1,-14.7% [at 2.29 µM],–
O=C(Nc1ccccc1)N1CC2(CCN(C(=O)c3ccco3)CC2)C1,8.02%,–
COc1cc(C=O)ccc1OCCOCCOc1ccccc1Cl,–,12.6 µM (active)
